# Experimental data reported in PubChem BioAssay AID1159580 (chemical genetic matrix, 2015).
# About 2,000 (36%) of roughly 5,500 compounds were called active. Inconclusive results (about 18%) are left out. Some of the results follow. A number with no mark means an inactive call. Rule as the data show it: active = normalized growth mostly below about 0.91 (no sharp cut-off); inconclusive = no clear call, values can overlap the other calls; inactive = mostly above about 0.92. Where a SMILES comes first, the peptide text is derived from it. [ ]: non-standard residue; d: D form. Orn = NCCC[CH](N)C(=O)O
# Experiment: chemical genetic growth profiling, strain panel (AID 1159580);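 also: tested at 20 µM; growth read once vehicle control cultures reached saturation at 30 °C; 1 = growth at the plate median or of vehicle wells; lower values mean less growth of the strain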
# Conditions: growth OD
smiles,measurement,setting,value
CC(C)CC1NC(=O)C(CCCN)NC(=O)C(C(C)C)NC(=O)C2CCCN2C(=O)C(Cc2ccccc2)NC(=O)C(CC(C)C)NC(=O)C(CCCN)NC(=O)C(C(C)C)NC(=O)C2CCCN2C(=O)C(Cc2ccccc2)NC1=O (stereo unspecified) (cyclo(FPV[Orn]LFPV[Orn]L); configuration not given here),normalized growth,"S. cerevisiae deletion strains, locus YKL009W, strain mrt4, hits give low values",1.4 [resistant] (active)
same,normalized growth,"S. cerevisiae deletion strains, locus YKL068W, hits give low values",1.25 [resistant] (active)
same,normalized growth,"S. cerevisiae deletion strains, locus YKL085W, strain MDH1 (second series), hits give low values",1.11 [resistant] (active)
same,normalized growth,"S. cerevisiae deletion strains, locus YKL085W, strain MDH1, hits give low values",1.11 [resistant] (active)
same,normalized growth,"S. cerevisiae deletion strains, locus YKL160W, strain elf1, hits give low values",1.02
same,normalized growth,"S. cerevisiae deletion strains, locus YKL190W, strain CNB1, hits give low values",1.02
same,normalized growth,"S. cerevisiae deletion strains, locus YKR001C, strain vps1, hits give low values",0.236 (active)
same,normalized growth,"S. cerevisiae deletion strains, locus YKR026C, strain gcn3, hits give low values",1.04
same,normalized growth,"S. cerevisiae deletion strains, locus YKR091W, strain srl3, hits give low values",1.02
same,normalized growth,"S. cerevisiae deletion strains, locus YLL001W, strain dnm1, hits give low values",1.03
same,normalized growth,"S. cerevisiae deletion strains, locus YLL026W, hits give low values",1.02
same,normalized growth,"S. cerevisiae deletion strains, locus YLL041C, strain sdh2, hits give low values",1.02
same,normalized growth,"S. cerevisiae deletion strains, locus YLR027C, strain aat2, hits give low values",1.01
same,normalized growth,"S. cerevisiae deletion strains, locus YLR039C, strain RIC1, hits give low values",0.328 (active)
same,normalized growth,"S. cerevisiae deletion strains, locus YLR058C, strain SHM2, hits give low values",1
same,normalized growth,"S. cerevisiae deletion strains, locus YLR102C, strain apc9, hits give low values",1.01
same,normalized growth,"S. cerevisiae deletion strains, locus YLR113W, strain HOG1, hits give low values",0.971
same,normalized growth,"S. cerevisiae deletion strains, locus YLR221C, strain rsa3, hits give low values",1.04
same,normalized growth,"S. cerevisiae deletion strains, locus YLR258W, strain gsy2, hits give low values",1.04
same,normalized growth,"S. cerevisiae deletion strains, locus YLR262C, strain YPT6 (second series), hits give low values",0.293 (active)
same,normalized growth,"S. cerevisiae deletion strains, locus YLR262C, strain YPT6, hits give low values",0.285 (active)
same,normalized growth,"S. cerevisiae deletion strains, locus YLR268W, strain sec22, hits give low values",0.989
same,normalized growth,"S. cerevisiae deletion strains, locus YLR320W, strain mms22, hits give low values",1.02
same,normalized growth,"S. cerevisiae deletion strains, locus YLR330W, strain CHS5, hits give low values",1.01
same,normalized growth,"S. cerevisiae deletion strains, locus YLR342W, strain FKS1 (second series), hits give low values",0.857
same,normalized growth,"S. cerevisiae deletion strains, locus YLR342W, strain FKS1, hits give low values",1.02
same,normalized growth,"S. cerevisiae deletion strains, locus YLR357W, strain rsc2, hits give low values",0.968
same,normalized growth,"S. cerevisiae deletion strains, locus YLR370C, strain arc18, hits give low values",0.927
same,normalized growth,"S. cerevisiae deletion strains, locus YLR371W, strain rom2, hits give low values",1.01
same,normalized growth,"S. cerevisiae deletion strains, locus YLR384C, strain iki3, hits give low values",1.03
same,normalized growth,"S. cerevisiae deletion strains, locus YLR418C, strain cdc73, hits give low values",0.932
same,normalized growth,"S. cerevisiae deletion strains, locus YML016C, strain PPZ1, hits give low values",1.01
same,normalized growth,"S. cerevisiae deletion strains, locus YML032C, strain rad52, hits give low values",0.989
same,normalized growth,"S. cerevisiae deletion strains, locus YML120C, strain ndi1, hits give low values",1.02
same,normalized growth,"S. cerevisiae deletion strains, locus YML124C, strain tub3, hits give low values",1
same,normalized growth,"S. cerevisiae deletion strains, locus YMR058W, strain fet3, hits give low values",1.03
same,normalized growth,"S. cerevisiae deletion strains, locus YMR078C, strain ctf18, hits give low values",1.01
same,normalized growth,"S. cerevisiae deletion strains, locus YMR125W, strain sto1, hits give low values",0.999
same,normalized growth,"S. cerevisiae deletion strains, locus YMR129W, hits give low values",1.02
same,normalized growth,"S. cerevisiae deletion strains, locus YMR205C, strain PFK2, hits give low values",1.02
same,normalized growth,"S. cerevisiae deletion strains, locus YMR223W, strain ubp8, hits give low values",0.978
same,normalized growth,"S. cerevisiae deletion strains, locus YMR231W, strain pep5, hits give low values",0.324 (active)
same,normalized growth,"S. cerevisiae deletion strains, locus YMR263W, strain SAP30, hits give low values",1
same,normalized growth,"S. cerevisiae deletion strains, locus YMR307W, strain GAS1, hits give low values",0.833
same,normalized growth,"S. cerevisiae deletion strains, locus YNL067W, strain RPL9B, hits give low values",0.994
same,normalized growth,"S. cerevisiae deletion strains, locus YNL071W, strain lat1, hits give low values",1.03
same,normalized growth,"S. cerevisiae deletion strains, locus YNL128W, strain TEP1, hits give low values",1.03
same,normalized growth,"S. cerevisiae deletion strains, locus YNL153C, strain GIM3, hits give low values",1
same,normalized growth,"S. cerevisiae deletion strains, locus YNL183C, strain NPR1, hits give low values",0.948
same,normalized growth,"S. cerevisiae deletion strains, locus YNL209W, strain ssb2, hits give low values",1.01
same,normalized growth,"S. cerevisiae deletion strains, locus YNL233W, strain BNI4, hits give low values",0.982
same,normalized growth,"S. cerevisiae deletion strains, locus YNL248C, strain rpa49, hits give low values",1.03
same,normalized growth,"S. cerevisiae deletion strains, locus YNL250W, strain rad50, hits give low values",0.998
same,normalized growth,"S. cerevisiae deletion strains, locus YNL271C, strain bni1, hits give low values",0.995
same,normalized growth,"S. cerevisiae deletion strains, locus YNL298W, strain CLA4, hits give low values",0.967
same,normalized growth,"S. cerevisiae deletion strains, locus YNL307C, strain MCK1, hits give low values",0.991
same,normalized growth,"S. cerevisiae deletion strains, locus YNL322C, strain KRE1 (second series), hits give low values",1.06
same,normalized growth,"S. cerevisiae deletion strains, locus YNL322C, strain KRE1, hits give low values",1.01
same,normalized growth,"S. cerevisiae deletion strains, locus YNR049C, strain mso1, hits give low values",1.04
same,normalized growth,"S. cerevisiae deletion strains, locus YNR052C, strain pop2, hits give low values",0.984
same,normalized growth,"S. cerevisiae deletion strains, locus YOL006C, strain TOP1, hits give low values",0.122 (active)
same,normalized growth,"S. cerevisiae deletion strains, locus YOL012C, strain htz1",0.807
same,normalized growth,"S. cerevisiae deletion strains, locus YOL147C, strain pex11, hits give low values",1.01
same,normalized growth,"S. cerevisiae deletion strains, locus YOR001W, strain rrp6, hits give low values",1
same,normalized growth,"S. cerevisiae deletion strains, locus YOR061W, strain CKA2, hits give low values",1
same,normalized growth,"S. cerevisiae deletion strains, locus YOR069W, strain VPS5, hits give low values",1
same,normalized growth,"S. cerevisiae deletion strains, locus YOR070C, strain gyp1, hits give low values",1.03
same,normalized growth,"S. cerevisiae deletion strains, locus YOR080W, strain dia2, hits give low values",1.05
same,normalized growth,"S. cerevisiae deletion strains, locus YOR083W, strain WHI5, hits give low values",1.01
same,normalized growth,"S. cerevisiae deletion strains, locus YOR106W, strain vam3, hits give low values",1.01
same,normalized growth,"S. cerevisiae deletion strains, locus YOR136W, strain idh2, hits give low values",1
same,normalized growth,"S. cerevisiae deletion strains, locus YOR144C, strain elg1, hits give low values",1
same,normalized growth,"S. cerevisiae deletion strains, locus YOR184W, strain ser1, hits give low values",0.987
same,normalized growth,"S. cerevisiae deletion strains, locus YOR231W, strain MKK1, hits give low values",0.983
same,normalized growth,"S. cerevisiae deletion strains, locus YOR265W, strain rbl2, hits give low values",1.03
same,normalized growth,"S. cerevisiae deletion strains, locus YOR270C, strain vph1, hits give low values",0.468 (active)
same,normalized growth,"S. cerevisiae deletion strains, locus YOR290C, strain snf2, hits give low values",0.973
same,normalized growth,"S. cerevisiae deletion strains, locus YOR316C, strain cot1, hits give low values",1.01
same,normalized growth,"S. cerevisiae deletion strains, locus YPL051W, strain arl3, hits give low values",0.7 (active)
same,normalized growth,"S. cerevisiae deletion strains, locus YPL055C, strain LGE1, hits give low values",0.985
same,normalized growth,"S. cerevisiae deletion strains, locus YPL078C, strain atp4, hits give low values",1.02
same,normalized growth,"S. cerevisiae deletion strains, locus YPL106C, strain sse1, hits give low values",0.995
same,normalized growth,"S. cerevisiae deletion strains, locus YPL240C, strain hsp82, hits give low values",1.03
same,normalized growth,"S. cerevisiae deletion strains, locus YPL241C, strain CIN2, hits give low values",1.01
same,normalized growth,"S. cerevisiae deletion strains, locus YPL256C, strain CLN2, hits give low values",0.97
same,normalized growth,"S. cerevisiae deletion strains, locus YPR119W, strain clb2, hits give low values",1
same,normalized growth,"S. cerevisiae deletion strains, locus YPR141C, strain kar3, hits give low values",0.997
same,normalized growth,"S. cerevisiae deletion strains, locus YPR163C, strain tif3, hits give low values",0.953
same,normalized growth,"S. cerevisiae deletion strains, locus YPR167C, strain met16, hits give low values",1.01
same,normalized growth,"S. cerevisiae deletion strains, strain wtn01, hits give low values",0.988
same,normalized growth,"S. cerevisiae strains, strain wild type, hits give low values",1.04
